Among the data in PubChem BioAssay AID602 (SRMLSC, 2007) are differential viability (reversal) and viability values, retold here.

Usually viability stands for the share of living cells, or the viability signal relative to a control.

The assay can be described thus: MRP1 drug-resistance reversers in H69AR cells – cell-based, doxorubicin co-treatment, primary screen (AID 602).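 As to differential viability (reversal): larger differential means the compound sensitizes cells more to doxorubicin.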 As to conditions: CellTiter-Glo, 72 h, at 10 µM; for differential viability (reversal): stronger effect = higher value.
The mark [1] stands for this setting: H69AR cells + 2 uM doxorubicin, measured here: viability with 2 uM doxorubicin, stronger effect = lower value.
[2] abbreviates: H69AR cells, measured here: cytotoxicity without doxorubicin.

Out of some 85,000 compounds screened, about 35 (0.04%) were called active.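 The calls were made as follows: active = viability drop by adding the cancer drug above about 55%, with treated viability meeting a 40% cutoff (limit read from the data); inactive = the rest, inconclusive results apart.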 The sample as a whole holds a higher share of actives than the screen did.

Regarding `CSC1=NP(=S)(SC)N(C)c2nc3n(c21)CCC3` (stereo not given), the differential viability (reversal) (H69AR cells + 2 uM doxorubicin) was 57.9% (active). Besides, the viability runs as follows: under setting [1], 27.2%; under setting [2], 85.1%.
Regarding `Cn1c(O)c(C=NCCN2CCNCC2)c(=O)n(C)c1=O`, where the note is “H69AR cells + 2 uM doxorubicin”, the differential viability (reversal) is 8.13% (inactive). The viability was determined as 85.1% under setting [1] and 93.2% under setting [2].
`CCN(N=Nc1nonc1OC)c1nonc1OC`: the differential viability (reversal) (H69AR cells + 2 uM doxorubicin) was 9.43% (inactive). Also, the viability is, setting by setting: under setting [1], 86.2%; under setting [2], 95.7%.
Take `CCOc1ccc(CN(CCCl)CCCl)cc1C(=O)OC`: the differential viability (reversal) (H69AR cells + 2 uM doxorubicin) was -29% (inactive). Also, the viability reads like this: under setting [1], 83.1%; under setting [2], 54.1%.
Take `CC(=O)NC(=O)NC(C)Cc1ccccc1` (stereo not given): the differential viability (reversal) (H69AR cells + 2 uM doxorubicin) was -9.72% (inactive). Also, the viability runs as follows: under setting [1], 96.7%; under setting [2], 87%.
